Bioassay records as filed in PubChem.
D1 allo mod: D1 CRE-luciferase signal change, two-sided – cell-based, HEK293 D1, dopamine EC30, D1 allosteric modulator project, primary screen. D(1A) dopamine receptor (Homo sapiens), P21728. dopamine EC30 potentiation; actives deviate in either direction. B-score at 10 µM. hit rate 5.9% among 58,000;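 active = luminescence count or its row- and column-corrected plate score outside the 99.7% band of the plate's sample wells, on either side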
CYP2C9 inh: blockers of cytochrome P450 2C9 activity – biochemical, luminescence, ADME assay, primary screen; P11712; hit rate 20% among 96,000; inhibition, % at 5 µM; AID 777, 2007; CYP2C9 Supersomes, luciferin-H conversion;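 active = blocking of liver enzyme CYP2C9 beyond about 50% at 5 µM, limit read from the data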
DAT uptake mod: changed hDAT dopamine uptake under cocaine IC80, either direction, primary screen, cocaine antagonist project, cell-based, LLC-PK1 hDAT, [14C]-dopamine uptake, MLSMR; LLC-PK1 hDAT cells, [14C]-dopamine uptake with cocaine IC80; actives deviate in either direction; Sodium-dependent dopamine transporter (Homo sapiens), Q01959; B-score at 10 µM; hit rate 1.3% among 110,000;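 active = Z score or B-score, a plate-position-corrected score, falls beyond the plate's 99.7% confidence bounds, in either direction; inactive = both scores lie inside the 99.7% bounds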
CYP2C19 act: human CYP2C19 activators, primary screen, biochemical, luminescence; 96,000 tested, under 10 active; recombinant CYP2C19, luciferin-H EGE luminescence; hits give high values; 0 = fully inhibited enzyme, 1 = untreated enzyme; AID 1025, 2008; activation factor at 5 µM;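 active = activation factor of at least 2 at 5 µM in the primary screen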
Target sequence (P33261 whole entry, looked up): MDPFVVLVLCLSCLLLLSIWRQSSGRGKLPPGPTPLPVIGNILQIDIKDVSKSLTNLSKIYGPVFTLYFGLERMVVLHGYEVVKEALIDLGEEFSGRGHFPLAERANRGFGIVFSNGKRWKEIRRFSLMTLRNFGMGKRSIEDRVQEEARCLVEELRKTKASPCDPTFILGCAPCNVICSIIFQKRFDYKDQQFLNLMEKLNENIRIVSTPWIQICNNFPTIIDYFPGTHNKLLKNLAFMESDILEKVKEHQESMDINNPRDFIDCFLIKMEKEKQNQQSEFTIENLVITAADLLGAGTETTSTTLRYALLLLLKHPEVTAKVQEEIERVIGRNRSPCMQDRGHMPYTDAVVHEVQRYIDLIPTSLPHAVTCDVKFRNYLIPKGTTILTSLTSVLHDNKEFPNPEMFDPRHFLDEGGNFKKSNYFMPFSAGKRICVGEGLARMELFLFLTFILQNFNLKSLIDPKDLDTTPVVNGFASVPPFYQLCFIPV
CYP2C19 inhib: blockers of cytochrome P450 2C19 activity – biochemical, luminescence, ADME assay, primary screen; P33261; CYP2C19 Supersomes, luciferin-H EGE luminescence, 30 min; inhibition, % at 5 µM; hit rate 21% among 96,000; AID 778, 2007;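 active = CYP2C19 inhibition above a set limit at 5 µM in the primary screen, cut at about 50% in these data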
CYP2C9 activ: human CYP2C9 activators, primary screen, biochemical, luminescence. Cytochrome P450 2C9 (Homo sapiens), P11712. recombinant CYP2C9, luciferin-H conversion; hits give high values; factor 1 = untreated enzyme, 0 = blocked. activation factor at 5 µM. hit rate 1.4% among 96,000. AID 1024, 2008;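 active = activation factor of 2 or more for CYP2C9 at a 5 µM dose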
Each line names hits and unclear results; the compound was inactive in the other large screens. Shown are actives, neighbours in structure and some others; about 28% of the full set was active somewhere.

Cc1cc(N2CCN(C/C=C/c3ccccc3)CC2)n2ncnc2n1	CYP2C9 inh 51.7
COc1ccccc1NC(=O)CSc1nnc(-c2ccco2)n1Cc1ccco1	CYP2C9 inh 77, CYP2C19 inhib 83
Cn1c(=O)c2c(ncn2CC(=O)N2CCN(c3ccc(F)cc3)CC2)n(C)c1=O	CYP2C9 inh 78
Cc1onc(-c2ccccc2)c1C(=O)Nc1cccc(C#N)c1	CYP2C19 inhib 55
COc1ccc(-n2c(SCC(=O)N3CCCC3)nc3c([nH]c4ccccc43)c2=O)cc1	none (no result: CYP2C9 inh, DAT uptake mod, CYP2C19 act, CYP2C19 inhib, CYP2C9 activ)
Cn1c(NCc2ccco2)nc2c1c(=O)n(Cc1ccc(Br)cc1)c(=O)n2C	none
CCOc1ccc2nc(SCc3ccccc3C#N)sc2c1	CYP2C19 inhib 51, CYP2C9 activ 2.5 (no result: D1 allo mod)
O=S(=O)(N[C@@H]1C[C@H]2CC[C@@H]1C2)c1cccs1	none
O=C(NC1CCCC1)C(c1cccs1)N(C(=O)c1ccco1)c1ccc2c(c1)OCO2 (stereo unspecified)	none (no result: D1 allo mod, CYP2C9 inh, CYP2C19 act, CYP2C19 inhib, CYP2C9 activ)
Cc1cccc(C)c1OCCCCCNCCO	none (no result: D1 allo mod)
O=C(CN1CCN(c2ccccc2)CC1)Nc1nccs1	CYP2C9 inh 90.0, CYP2C19 inhib 69.5
Clc1cccc(Cl)c1NC1=NCCN1	none (no result: D1 allo mod, CYP2C9 inh, CYP2C19 act, CYP2C19 inhib, CYP2C9 activ)
CC1CCCN(c2nc3ccsc3c(=O)s2)C1 (stereo unspecified)	D1 allo mod 3.8
CC(C)C(NC(=O)C1CCCCC1)C(=O)Nc1ccc2c(c1)OCCO2 (stereo unspecified)	none
Cc1cccc(OCCCC(=O)Nc2ccc(N3CCCCC3)cc2)c1	none (no result: D1 allo mod)
O=C1CCC(=O)N1c1nc2nc(-c3ccccc3)cc(-c3ccccc3)n2n1	none (no result: D1 allo mod)
COc1ccc(C(=O)CSc2nnnn2Cc2ccccc2)cc1	CYP2C19 inhib 60
CCN(CC)S(=O)(=O)c1cccc(NC(=O)C2SC(=Nc3ccc(C)cc3C)C(C(=O)NCC3CCCO3)=C2N)c1 (stereo unspecified)	CYP2C9 inh 93.1, CYP2C19 inhib 62.2 (no result: D1 allo mod)
CCOc1ccc(C2OC34CCCCC3C(C#N)(C#N)C2(C#N)C(=N)O4)cc1OC (stereo unspecified)	none (no result: D1 allo mod)
C=CCn1c(SCC(=O)Nc2nccs2)nnc1-c1ccco1	CYP2C19 inhib 85.3 (no result: D1 allo mod)
CC(C(=O)Nc1ccccc1C(=O)N1CCOCC1)N(c1ccccc1)S(C)(=O)=O (stereo unspecified)	none (no result: D1 allo mod, CYP2C9 inh, CYP2C19 act, CYP2C19 inhib, CYP2C9 activ)
CCOc1ccc(-n2c(SCC(=O)NCc3ccco3)nc3c(c2=O)SCC3)cc1	CYP2C9 inh 62
Cc1ccc(NC(=O)N(Cc2cc3cc(C)cc(C)c3[nH]c2=O)CC2COCCO2)cc1 (stereo unspecified)	none
COc1cc(NC(=O)C2CC(=O)NC3=C2C(=O)CCC3)c(OC)cc1Cl (stereo unspecified)	none (no result: D1 allo mod)
COc1cc(C2c3c(oc4ccccc4c3=O)C(=O)N2Cc2ccco2)ccc1O (stereo unspecified)	none (no result: D1 allo mod)
CN1CCN(C(=O)Cn2c(=O)oc3cc(S(=O)(=O)NCc4ccccc4)ccc32)CC1	CYP2C9 inh 50
O=C(c1ccc(S(=O)(=O)N2CCOCC2)cc1)N(Cc1ccco1)Cc1cccs1	none
Cc1onc(-c2ccccc2)c1C(=O)NCc1cccnc1	CYP2C19 inhib 59
Cc1cccc(CN2C(=O)N/C(=C/c3cc(C)n(-c4ccccn4)c3C)C2=O)c1	CYP2C9 inh 98 (no result: D1 allo mod)
CCCc1nc2c(C)ccc(C)c2c(N)c1CC	none (no result: D1 allo mod)
O=C(CN1C(=O)c2cccc3cccc1c23)N1CCN(c2ccc(F)cc2)CC1	CYP2C9 activ 2.2 (no result: D1 allo mod)
C=CCNC(=S)NNC(=O)COc1cccc(Cl)c1	CYP2C19 inhib 60 (no result: D1 allo mod)
COc1cccc(-n2nnc3c(=O)n(CC(=O)Nc4ccccc4C)cnc32)c1	none (no result: D1 allo mod, CYP2C9 inh, CYP2C19 act, CYP2C19 inhib, CYP2C9 activ)
CC(C)Cc1nc(S(=O)(=O)c2ccc(Cl)cc2)c(N2CCOCC2)o1	CYP2C19 inhib 57
CC(=O)NC(Cc1ccccc1C)C(=O)NC1CCN(c2c3c(nc4ncnn24)CCC3)CC1 (stereo unspecified)	none (no result: CYP2C9 inh, DAT uptake mod, CYP2C19 act, CYP2C19 inhib, CYP2C9 activ)
CCc1cccc(NC(=O)COc2ccccc2)c1	CYP2C19 inhib 51.6 (no result: D1 allo mod)
O=C(CN1C(=O)c2ccccc2S1(=O)=O)Nc1ccc(S(=O)(=O)N2CCCC2)cc1	CYP2C9 inh 92
CCOc1ccc(N2C(=O)NC(Cc3c[nH]c4ccccc34)C2=O)cc1 (stereo unspecified)	none
COC(=O)c1cc2occc2n1CC(=O)Nc1ccc(OC)c(OC)c1	none
COc1cccc(-n2c(Cc3cc(=O)[nH]c(=O)[nH]3)nnc2SCC(=O)N2CCCCC2)c1	none
Cc1cccc2c(=O)cc(C)n(CC(=O)N3CCCCC3)c12	CYP2C19 inhib 88
CC(C)(C)c1ccc(NC(=O)COc2ccc(-n3ccnc3)cc2)cc1	CYP2C9 inh 98.9, CYP2C19 inhib 99.0 (no result: D1 allo mod)
CO/N=C/NC(=O)NOCc1c(Cl)cccc1Cl	none (no result: D1 allo mod)
Cn1c(=O)[nH]c(=O)c2c1nc(Br)n2CC(O)COc1ccccc1 (stereo unspecified)	none (no result: D1 allo mod)
Cc1ccc(-n2nc(-c3cccs3)cc2C(=O)NCC2CCCO2)c(C)c1 (stereo unspecified)	CYP2C9 inh 89.8, CYP2C19 inhib 64.8
O=C1CC(c2ccco2)CC2=C1C=Nc1ccccc1N2 (stereo unspecified)	CYP2C9 inh 76, CYP2C19 inhib 63 (no result: D1 allo mod)
CN(CC(=O)NCc1ccco1)S(=O)(=O)c1cccc2cccnc12	none
Cc1ccc(S(=O)(=O)NC2(C(F)(F)F)C(=O)Nc3c2c(=O)n(C)c(=O)n3C)cc1 (stereo unspecified)	none
Cc1ccc(O)c(C2=NCCNC(C(F)(F)F)=C2)c1	none (no result: D1 allo mod)
Cc1ccc(-c2c(C)n([O-])c3c([n+]2=O)CCCC3)o1	none (no result: D1 allo mod)
Cc1cccc(NC(=O)c2cc3c(n(-c4ccccc4)c2=O)CCCC3=O)n1	CYP2C9 inh 50
Cc1csc2nc(CCNS(=O)(=O)c3cccs3)cn12	CYP2C19 inhib 70.1
O=C(NCc1ccccc1)C1CCCN(C(=O)Nc2ccccc2)C1 (stereo unspecified)	CYP2C19 inhib 67
O=C(CCCN1C(=O)CCC1=O)Nc1ccc2c(c1)OCCO2	none
COc1cc(C2C3C(=O)N(Cc4ccccc4)C(=O)C3ON2c2ccccc2)cc(OC)c1O (stereo unspecified)	CYP2C9 inh 56
Cc1cc(C)c2cc(CN(Cc3ccc4c(c3)OCO4)Cc3nnnn3Cc3ccco3)c(=O)[nH]c2c1	CYP2C9 inh 80.5, DAT uptake mod 2.95, CYP2C19 inhib 67.2
